Compounds without any hit were thinned out: in the full panel of roughly 83,000, 20% have a hit.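 Values shown are percent growth following 48 h exposure of cells in 96-well plates to a single concentration of compound; below 10 was considered active.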 Unmarked numbers belong to inactive results. Active and inactive are the calls of the source.
How the values were obtained:
Assay in all cases: NCI-60 one-dose screen, 48 h (100 = growth as untreated, 0 = no growth, -100 = all killed)
Conditions in all cases: 10 µM
[1] = system: NCI-H23 lung
[2] = system: NCI-H226 lung
[3] = system: NCI-H322M lung
[4] = system: HOP-62 NSCLC
[5] = system: NCI-H460 lung
[6] = system: NCI-H522 lung
[7] = system: A549/ATCC NSCLC
[8] = system: 786-0 renal
[9] = system: COLO 205 colon
[10] = system: DU-145 prostate

Row | SMILES | growth [1] | growth [2] | growth [3] | growth [4] | growth [5] | growth [6] | growth [7] | growth [8] | growth [9] | growth [10]
1 | CCCCN(CCCC)CCCCCCCCC(O)c1cc2ccccc2c2ccccc12 (configuration not stated) | 40.8% | 80.2% | 84.5% | 76.7% | 54.2% | 39.1% | 56.8% | 67.3% | 44.1% | 69.7%
2 | Cn1c([N+](=O)[O-])cnc1/C=C1\Oc2cc(Cl)ccc2C1=O | -22.8% (active) | 59.5% | 60.4% | 16.5% | -32.1% (active) | -53.8% (active) | 3.98% (active) | -6.4% (active) | -52.9% (active) | -18.3% (active)
3 | CCN(CCCCCCCCCCN1CC(=O)N(CCCCCCCCCCN(CC)Cc2ccccc2OC)CC1=O)Cc1ccccc1OC | -26.1% (active) | -2.55% (active) | 18.4% | -71.6% (active) | -93.3% (active) | -74% (active) | -48.8% (active) | -72.5% (active) | -91.6% (active) | -52.9% (active)
4 | COc1ccc2c(c1)C(=O)c1c-2c(OCCN2CCCCC2)nc2ccc(OC)cc12 | 12.6% | 23.9% | 5.72% (active) | 24.4% | -50.7% (active) | 25.1% | 11.6% | 18% | 28% | 11.3%
5 | O=[N+]([O-])c1ccc(Oc2cccnc2)c([N+](=O)[O-])c1 | 96.5% | 89.7% | 94.8% | 104% | 109% | 36.3% | 102% | 93.2% | 55.5% | 86.2%
6 | CN(C)CC(O)c1ccc2cc(Br)c3ccccc3c2c1 (configuration not stated) | 80.1% | 78.7% | 72.7% | 62.1% | 37% | 65.6% | 57.1% | 54% | -67.8% (active) | 70.7%
7 | COc1ccc(C2CC(c3ccc(N(C)C)cc3)=NN2c2ccc(S(N)(=O)=O)cc2)cc1 (configuration not stated) | 53.6% | 52.4% | 83.1% | 78.2% | 29.2% | 40.9% | 26.1% | 64.3% | 55.4% | 78.4%
8 | COc1ccc2c(c1)O/C(=C\c1ccc([N+](=O)[O-])o1)C2=O | -3.07% (active) | 22.3% | 41.5% | -12.4% (active) | -20.9% (active) | -63% (active) | -10.9% (active) | -27.3% (active) | -79.4% (active) | -11.1% (active)
9 | C#Cc1ccc(-n2c(/C=C/c3ccc4ccccc4n3)nc3ncccc3c2=O)cc1 | -44.9% (active) | -81.9% (active) | -45.1% (active) | -34% (active) | -46.3% (active) | -73.9% (active) | -25.8% (active) | 0.1% (active) | -94.9% (active) | -37.6% (active)
10 | Nc1ccccc1NC(=O)CCCCC(=O)Nc1ccc2c(c1)/C(=C/c1ccc[nH]1)C(=O)N2 | 89.6% | 52.2% | 63.3% | 83% | 73.9% | 37.5% | 92.9% | 90.2% | 87.4% | 70.7%
11 | CS(=O)(=O)Nc1ccc(Nc2c3ccccc3nc3cc(N)ccc23)cc1 | 20.5% | -13.9% (active) | 42% | 11.9% | 1.01% (active) | -11.5% (active) | 11% | 2.37% (active) | 51.9% | 16.9%
12 | CN1CC[C@@H](c2c(O)cc(O)c3c(=O)cc(-c4ccccc4Cl)oc23)[C@@H](O)C1 | -13.3% (active) | 11.8% | 4.68% (active) | 12.1% | 5.19% (active) | -42.6% (active) | 14.2% | 13% | -51% (active) | 1.56% (active)
13 | O=C(C[n+]1ccccc1)c1ccc2ccccc2c1 | 88.1% | 96.4% | 95.2% | 89.1% | 104% | 103% | 96.7% | 87.6% | 102% | 87.9%
14 | O=C(Nc1ccc(CO)cc1)c1ccccc1Nc1ccnc(C(F)(F)F)c1 | 96.5% | 105% | 113% | 95.4% | 103% | 93.7% | 99.5% | 102% | 104% | 106%
15 | O=C(C[P+](c1ccccc1)(c1ccccc1)c1ccccc1)C[P+](c1ccccc1)(c1ccccc1)c1ccccc1 | -14.5% (active) | -71.8% (active) | -59.3% (active) | -59.8% (active) | -68.3% (active) | -83.8% (active) | -27.9% (active) | -97.9% (active) | -27.9% (active) | -94% (active)
16 | O=C(CCCCCCC(=O)Nc1cccnc1)NO | 57.9% | 86.5% | 27.7% | 39.5% | 39.9% | -12.8% (active) | 66.2% | 70.4% | 113% | 40.1%
17 | O=C(Nc1cccc(-n2cc(-c3ccncc3)c(-c3cc(O)cc(Cl)c3)n2)c1)Nc1ccc(Cl)c(C(F)(F)F)c1 | 10.5% | 41.2% | 45% | 8.99% (active) | 3.75% (active) | -16% (active) | 8.81% (active) | -29.8% (active) | 63.4% | 18.7%
18 | CCCCN(CCCC)c1cc(C(=O)CCCCCN)c2ccccc2n1 | 94.5% | 93% | -30.8% (active) | 110% | 31.8% | 76.9% | -31.8% (active) | 38.8% | 17.4% | -81.1% (active)
19 | O=C(Nc1ccncc1)C(=O)c1cn(S(=O)(=O)c2cc(Cl)cc(Cl)c2)c2ccccc12 | 70.3% | 74.2% | 99.6% | 71.7% | 87.3% | 40.2% | 85.3% | 72.5% | 104% | 66.5%
20 | N#Cc1ncc(Br)c(NC2CCCCCC2)n1 | 103% | 97.1% | 105% | 106% | 116% | 110% | 89% | 104% | 113% | 103%
21 | COc1ccc(-n2c(SCc3cc(OC)c(OC)c(OC)c3)nc3ccc(C)cc3c2=O)cc1 | 69.2% | 73.4% | 80.3% | 65.2% | 73.8% | 39.4% | 51% | 84.1% | 32.7% | 94.9%
22 | CC(=O)/C(=C/c1ccccc1)C(=O)CC(C)C | 100% | 106% | 116% | 115% | 99.8% | 95.2% | 97% | 95.9% | 100% | 92.8%
23 | Cc1ccc(NC(=O)Nc2cccnc2)cc1NC(=O)Nc1cccnc1 | 88.4% | 95.3% | 100% | 117% | 85.9% | -37.3% (active) | 30.8% | 94.8% | 118% | 98.2%
24 | N#Cc1c(C#N)c(SSc2c(C#N)c(C#N)c(N)n2-c2ccccc2)n(-c2ccccc2)c1N | 94.8% | 101% | 108% | 109% | 120% | 67.3% | 112% | 101% | 97.4% | 115%
25 | COc1cc(-c2cc(/C=C/C(=O)c3ccc(N)cc3)[nH]n2)cc(OC)c1OC | 24.6% | 51.8% | 11.4% | 23.9% | -28.9% (active) | 10.8% | 1.29% (active) | -28.9% (active) | -45% (active) | 7.2% (active)
26 | COc1ccc(-c2nnc(-c3c(-c4ccccc4)nc4ncccn34)o2)cc1OC | 97.2% | 93.2% | 94.2% | 84.6% | 107% | 94.2% | 96% | 102% |  | 109%
27 | Nc1c(C(=O)Nc2cccc3ccccc23)sc2nc3c(cc12)C(=O)CCC3 | 18% | 54.1% | 37.6% | 26.1% | 5.05% (active) | -8.85% (active) | 23.4% | 46.1% |  | -9.63% (active)
28 | COc1cc(-c2nc(-c3nnc(-c4ccc(F)c(Cl)c4)o3)c3ccccn23)cc(OC)c1OC | 70.1% | 15.3% | 54.5% | -65.6% (active) | 7.43% (active) | 5.92% (active) | 23.7% | 45.5% |  | 41%
